Potency and affinity values are given separately. Inconclusive results are not listed. Entries that show only a call come without a potency. The source made the active and inactive calls.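 The calls were made as follows: active = signal loss from cell killing with fitted potency at or below twice the top valid dose; inconclusive = flat drop of 30 to 70%, or unreliable curve fit; inactive = opposite direction, flat within 30%, or weaker potency.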
Test: A549 cell cytotoxicity, dose response, cytotoxicity control, cherry-picks, 26 µM top dose (AID 1053119)
Details: A549 viability, CellTiter-Glo ATP luminescence, 72 h; series mostly up to 26 µM

| Structure (SMILES) | outcome |
| --- | --- |
| Cc1cccc(NC(=O)c2ccc(C3SCC(=O)N3CCc3ccccc3)cc2)c1 (configuration not stated) | inactive |
| CCOC(=O)c1cnc(SCc2nc(N)nc(Nc3ccc(OC)cc3)n2)nc1N | inactive |
| COCC(C)n1c(SCc2nc(N)nc(Nc3ccccc3C)n2)nc2ccccc2c1=O (configuration not stated) | inactive |
| C[C@H](CO)N1C[C@H](C)[C@@H](CN(C)Cc2ccc(-c3ccccc3)cc2)Oc2ccc(NC(=O)C3CCCCC3)cc2C1=O | inactive |
| C[C@H](O)C#Cc1ccc2c(c1)O[C@@H](CN(C)C)[C@H](C)CN([C@@H](C)CO)S2(=O)=O | inactive |
| C[C@H](O)C#Cc1ccc2c(c1)O[C@@H](CN(C)C)[C@H](C)CN([C@H](C)CO)S2(=O)=O | inactive |
| Cc1ccc(S(=O)(=O)N2CC3(C)CN(S(=O)(=O)c4ccc(C)cc4)CC(C)(C2)C3=O)cc1 | inactive |
| O=C(c1cccnc1)N1C[C@H]2[C@@H](c3ccccc31)[C@@H](CO)N2CC1CCCC1 | inactive |
| C[C@@H]1CN([C@@H](C)CO)C(=O)c2cc(NC(=O)C3CCCCC3)ccc2O[C@@H]1CN(C)Cc1ccc(-c2ccccc2)cc1 | inactive |
| Cc1c(NC(=O)c2ccc3nsnc3c2)cccc1[N+](=O)[O-] | inactive |
| COc1ccc(CN(C2CCCC2)S(=O)(=O)c2ccc(-n3cnnn3)cc2)cc1OC | inactive |
| COc1cccc(-c2ccc3c(c2)[C@@H]2[C@@H](CCN2S(=O)(=O)c2cccc(OC)c2)[C@@H](CO)N3)c1 | inactive |
| CC(C)NC(=O)N(C)C[C@H]1Oc2ccc(NC(=O)CCN3CCOCC3)cc2C(=O)N([C@H](C)CO)C[C@@H]1C | inactive |
| CCc1nc2c(OCCc3cccc(OC)c3)cccn2c1N(C)C(=O)c1ccc(C)cc1 | inactive |
| C[C@H](CO)N1C[C@H](C)[C@H](CN(C)C(=O)c2cccc(F)c2)Oc2ncc(-c3ccccc3)cc2C1=O | inactive |
| C[C@H](O)C#Cc1ccc2c(c1)O[C@H](CN(C)C)[C@@H](C)CN([C@H](C)CO)S2(=O)=O | inactive |
| Cc1cccc(NC(=O)Nc2ccc(S(=O)(=O)Nc3onc(C)c3C)cc2)c1 | inactive |
| CSc1ccccc1C(=O)C1CCCN(C(=O)CCc2cccnc2)C1 (configuration not stated) | inactive |
| Cc1ccc(NC(=O)COC(=O)c2cc(Cl)ccc2[N+](=O)[O-])c(C)c1 | inactive |

| Structure (SMILES) | outcome |
| --- | --- |
| CC1(C)Cc2c(C#N)c(SCC(=O)c3ccccc3)nc(N3CCOCC3)c2CS1 | inactive |
| CCC(C)(C)NC(=O)C(OC(=O)c1ccco1)c1ccccc1OC (configuration not stated) | inactive |
| Cn1cnc(S(=O)(=O)N2CCN(c3ccccc3)CC2)c1 | inactive |
| N#C[C@@H]1[C@H](c2ccccc2C2=CCCCC2)[C@@H](CO)N1S(=O)(=O)c1ccccc1 | inactive |
| O=S(=O)(c1cccc(F)c1)N1CC[C@H]2[C@H](CO)Nc3ccc(-c4cccc(F)c4)cc3[C@H]21 | inactive |
| Cc1ccccc1S(=O)(=O)N1CC[C@H]2[C@H](CO)Nc3ccc(-c4ccc(C#N)cc4)cc3[C@H]21 | inactive |
| O=S(=O)(c1ccccc1F)N1CC[C@@H]2[C@@H](CO)Nc3ccc(-c4cccc(F)c4)cc3[C@@H]21 | inactive |
| O=C(Nc1ccccc1F)N1C[C@@H]2[C@H](c3ccccc31)[C@H](CO)N2C(=O)C1CCOCC1 | inactive |
| C[C@@H]1CN([C@@H](C)CO)C(=O)c2cc(-c3ccccc3)cnc2O[C@H]1CN(C)C(=O)c1cccc(F)c1 | inactive |
| N#Cc1ccc(-c2ccc3c(c2)[C@@H]2[C@@H](CCN2S(=O)(=O)c2ccccc2F)[C@H](CO)N3)cc1 | inactive |
| COC(=O)C[C@H]1CC[C@@H]2[C@H](COc3ccc(NC(=O)Cc4cccs4)cc3C(=O)N2C)O1 | inactive |
| C[C@H]1CN([C@@H](C)CO)C(=O)c2cc(NC(=O)CCCN(C)C)ccc2O[C@@H]1CN(C)Cc1ccc(-c2ccccc2)cc1 | inactive |
| N#Cc1ccc(-c2ccc3c(c2)[C@@H]2[C@@H](CCN2S(=O)(=O)c2cccc(F)c2)[C@H](CO)N3)cc1 | inactive |
| C[C@H](CO)N1C[C@H](C)[C@@H](CN(C)Cc2ccccc2)Oc2ncc(-c3ccccc3)cc2C1=O | inactive |
| C[C@@H]1CN([C@H](C)CO)C(=O)c2cccc(NC(=O)Nc3ccc(C(F)(F)F)cc3)c2O[C@H]1CN(C)C(=O)Nc1cccc2ccccc12 | inactive |
| CO[C@@H]1CN(C)C(=O)c2cc(NC(=O)Nc3ccc(Cl)c(Cl)c3)ccc2OC[C@H](C)NC[C@@H]1C | inactive |
| O=S(=O)(c1ccccc1F)N1CC[C@@H]2[C@H]1c1cc(-c3cccc(F)c3)ccc1N[C@@H]2CO | inactive |
| O=c1c2cc(N3CCOCC3)ccc2[nH]c(=S)n1Cc1ccc(Cl)cc1 | inactive |
